Active and inactive are the calls of the source.
Tests used:
[1] = tested on: Plasmodium falciparum Sir2 (PF13_0152, Sir2A); experiment: pfSir2 binders on small-molecule microarrays, primary screen, biochemical, small-molecule microarray, 635 nm fluorescence (AID 1098); conditions: small-molecule microarray binding, fluorescence 635 nm; higher = more signal;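 further: score merges spot fluorescence intensity with its signal-to-noise ratio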
[2] = small-molecule microarray binders of probe aDKK1, primary screen, biochemical, biotinylated probe, 635/667 nm fluorescence (AID 1099); conditions: higher = more signal;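 further: score merges 667nm spot fluorescence with signal to noise across triplicate slides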
[3] = small-molecule microarray binders of probe aCHRDL2, primary screen, biochemical, biotinylated probe, 635/667 nm fluorescence (AID 1100); conditions: higher = more signal
[4] = splicing luciferase reporter signal modulators, primary screen, spliceosome inhibition project, cell-based, HEK293, splice +/- reporter (AID 1101); conditions: luminescence, 24 h, higher = more signal, called active from +8 up or from −8 down;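 further: HEK293 cells carrying a splicing-competent luciferase reporter gene; test concentration not given here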
[5] = target: Fibroblast growth factor 10 (Homo sapiens) (UniProt O15520); experiment: FGF10 binders on small-molecule microarrays, primary screen, biochemical, small-molecule microarray, 635 nm fluorescence (AID 1102); conditions: FGF10 binding, fluorescence 635 nm, higher = more signal
Chain of Fibroblast growth factor 10 (Homo sapiens) (O15520 whole entry, looked up): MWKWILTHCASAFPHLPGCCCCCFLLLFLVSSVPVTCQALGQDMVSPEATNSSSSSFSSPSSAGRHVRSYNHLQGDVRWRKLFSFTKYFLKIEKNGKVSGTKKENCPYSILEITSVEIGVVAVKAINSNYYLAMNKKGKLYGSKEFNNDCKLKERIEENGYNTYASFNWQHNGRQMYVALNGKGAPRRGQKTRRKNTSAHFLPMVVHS

[6] = tested on: glycogen synthase kinase-3 (GSK3A per assay name; protocol says GSK3B); experiment: GSK3 binders on small-molecule microarrays, primary screen, biochemical, small-molecule microarray, 635 nm fluorescence, GSK3A (AID 1103); conditions: small-molecule microarray binding, fluorescence 635 nm; higher = more signal; further: the record names both GSK3A and GSK3B
[7] = target: Epidermal growth factor receptor (Homo sapiens) (UniProt P00533); experiment: EGFR binders on small-molecule microarrays, primary screen, biochemical, small-molecule microarray, 635 nm fluorescence (AID 1104); conditions: EGFR binding, higher = more signal;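 further: score merges 667 nm emission intensity with spot signal to noise over triplicate slides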
Chain of Epidermal growth factor receptor (Homo sapiens) (P00533 whole entry, looked up): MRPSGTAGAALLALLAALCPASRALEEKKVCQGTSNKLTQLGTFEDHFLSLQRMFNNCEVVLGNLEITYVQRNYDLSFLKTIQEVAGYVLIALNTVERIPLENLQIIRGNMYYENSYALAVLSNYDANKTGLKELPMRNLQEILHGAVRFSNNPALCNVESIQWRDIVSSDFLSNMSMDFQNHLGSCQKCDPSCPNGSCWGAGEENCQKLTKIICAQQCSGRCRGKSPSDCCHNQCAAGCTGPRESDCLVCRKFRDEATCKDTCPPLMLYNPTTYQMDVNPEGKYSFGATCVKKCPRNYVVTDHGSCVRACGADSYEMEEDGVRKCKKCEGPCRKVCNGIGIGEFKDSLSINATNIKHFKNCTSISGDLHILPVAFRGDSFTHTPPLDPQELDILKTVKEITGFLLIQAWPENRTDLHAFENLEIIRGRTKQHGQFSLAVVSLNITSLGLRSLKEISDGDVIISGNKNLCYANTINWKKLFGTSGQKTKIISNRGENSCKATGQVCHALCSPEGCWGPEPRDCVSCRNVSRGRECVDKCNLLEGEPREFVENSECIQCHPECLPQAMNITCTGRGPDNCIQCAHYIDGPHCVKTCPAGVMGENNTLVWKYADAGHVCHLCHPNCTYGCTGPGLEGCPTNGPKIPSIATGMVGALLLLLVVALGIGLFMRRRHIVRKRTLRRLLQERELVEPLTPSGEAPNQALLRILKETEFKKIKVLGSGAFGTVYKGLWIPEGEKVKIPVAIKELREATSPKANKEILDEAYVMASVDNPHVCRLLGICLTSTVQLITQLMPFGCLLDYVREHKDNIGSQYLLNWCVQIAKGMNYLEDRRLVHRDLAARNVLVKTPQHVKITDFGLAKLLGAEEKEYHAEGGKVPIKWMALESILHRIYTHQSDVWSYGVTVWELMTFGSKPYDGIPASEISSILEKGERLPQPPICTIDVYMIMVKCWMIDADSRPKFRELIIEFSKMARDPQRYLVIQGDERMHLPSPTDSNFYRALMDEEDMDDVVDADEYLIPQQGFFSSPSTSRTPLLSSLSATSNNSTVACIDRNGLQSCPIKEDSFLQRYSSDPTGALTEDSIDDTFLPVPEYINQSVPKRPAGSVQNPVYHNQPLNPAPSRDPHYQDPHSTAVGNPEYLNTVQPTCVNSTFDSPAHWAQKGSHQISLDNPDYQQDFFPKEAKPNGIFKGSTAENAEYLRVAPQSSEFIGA

[8] = target: Follistatin-related protein 3 (Homo sapiens) (UniProt O95633); experiment: FSTL3 binders on small-molecule microarrays, primary screen, biochemical, small-molecule microarray, 635 nm fluorescence (AID 1105); conditions: FSTL3 binding, higher = more signal;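 further: score merges emission near 667 nm and signal to noise per printed spot across three slides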
Chain of Follistatin-related protein 3 (Homo sapiens) (O95633 whole entry, looked up): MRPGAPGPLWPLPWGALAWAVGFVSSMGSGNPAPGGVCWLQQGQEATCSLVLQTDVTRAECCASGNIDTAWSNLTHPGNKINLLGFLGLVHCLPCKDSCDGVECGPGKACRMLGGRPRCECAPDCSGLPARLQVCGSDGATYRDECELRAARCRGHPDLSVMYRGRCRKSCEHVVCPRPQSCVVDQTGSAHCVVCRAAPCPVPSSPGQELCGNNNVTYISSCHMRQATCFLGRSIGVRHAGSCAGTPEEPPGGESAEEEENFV

[9] = target: Dickkopf-related protein 1 (Homo sapiens) (UniProt O94907); experiment: DKK1 binders on small-molecule microarrays, primary screen, biochemical, small-molecule microarray, 635 nm fluorescence scan (AID 1106); conditions: DKK1 binding, higher = more signal;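 further: score merges emission near 667 nm with signal to noise over three replicate slides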
Chain of Dickkopf-related protein 1 (Homo sapiens) (O94907 whole entry, looked up): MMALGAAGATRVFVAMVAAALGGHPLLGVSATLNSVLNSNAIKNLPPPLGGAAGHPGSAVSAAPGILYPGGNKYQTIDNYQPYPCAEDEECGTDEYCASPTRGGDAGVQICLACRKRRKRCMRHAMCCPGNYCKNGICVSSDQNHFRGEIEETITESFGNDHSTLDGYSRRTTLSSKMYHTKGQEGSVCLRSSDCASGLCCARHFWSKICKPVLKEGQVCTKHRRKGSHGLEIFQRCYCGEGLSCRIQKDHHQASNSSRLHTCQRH

[10] = tested on: Inhibin beta A chain (activin A); experiment: INHBA (activin A) binders on microarrays, primary screen, biochemical, small-molecule microarray, 635 nm fluorescence scan (AID 1107); conditions: small-molecule microarray binding, higher = more signal;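 further: mouse activin A protein probed at 4.33 µg/mL on printed slides; score merges bound-protein fluorescence near 667 nm with spot signal-to-noise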
[11] = tested on: Human papillomavirus type 1a protein E7 (residues 44-93); experiment: HPV1a E7 fragment binders on microarrays, primary screen, biochemical, small-molecule microarray, residues 44-93, 635 nm fluorescence (AID 1108); conditions: small-molecule microarray binding, fluorescence 635 nm; higher = more signal;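 further: E7 fragment applied at 1 µg/mL in TBST for 1 h at 4 C; score combines spot fluorescence with its signal to noise ratio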
[12] = modulators of HCV replicon luciferase signal, primary screen, HCV replication inhibitor project, Huh7 cells, luciferase reporter (AID 1109); conditions: 48 h, higher = more signal;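 further: huh7 hepatoma cells harbouring a luciferase neomycin HCV replicon reporter; luciferase luminescence as measure of HCV replicon replication; test concentration not given here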
[13] = target: Left-right determination factor 2 (Homo sapiens) (UniProt O00292); experiment: LEFTY2 binders on small-molecule microarrays, primary screen, biochemical, small-molecule microarray, 635 nm fluorescence scan (AID 1110); conditions: LEFTY2 binding, higher = more signal
Chain of Left-right determination factor 2 (Homo sapiens) (O00292 whole entry, looked up): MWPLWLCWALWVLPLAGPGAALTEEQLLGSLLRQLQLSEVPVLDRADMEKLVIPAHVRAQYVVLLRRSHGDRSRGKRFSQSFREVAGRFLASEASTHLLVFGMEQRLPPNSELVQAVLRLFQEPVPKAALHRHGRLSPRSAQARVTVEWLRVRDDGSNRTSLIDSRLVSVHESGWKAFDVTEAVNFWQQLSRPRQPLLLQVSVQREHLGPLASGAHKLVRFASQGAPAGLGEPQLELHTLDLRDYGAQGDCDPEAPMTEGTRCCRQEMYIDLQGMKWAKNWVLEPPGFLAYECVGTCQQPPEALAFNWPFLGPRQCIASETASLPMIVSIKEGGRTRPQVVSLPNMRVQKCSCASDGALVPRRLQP

[14] = target: Calmodulin-1 (Homo sapiens) (UniProt P0DP23); experiment: CALM1 binders on microarrays, EGTA buffer, profiling panel, biochemical, small-molecule microarray, Cy5-labelled CALM1 (AID 1111); conditions: Cy5-CALM1 binding fluorescence, higher = more signal;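 further: labelled calmodulin applied in Tris saline Tween buffer holding calcium plus EGTA and DTT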
[15] = target: Calmodulin-1 (Homo sapiens) (UniProt P0DP23); experiment: calcium-bound CALM1 binders on microarrays, profiling panel, artefact control for SMM control-protein annotation, biochemical, small-molecule microarray, Cy5-labelled CALM1, plus calcium (AID 1112); conditions: Cy5-CALM1 binding fluorescence, higher = more signal;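 further: score merges spot fluorescence with signal to noise from triplicate slides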
[16] = small-molecule microarray binders of probe aWnt5a, primary screen, biochemical, biotinylated probe, 635/667 nm fluorescence (AID 1113); conditions: higher = more signal;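 further: score merges 667 nm fluorescence intensity with signal-to-noise per printed feature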
[17] = small-molecule microarray binders of probe aShh, primary screen, biochemical, biotinylated probe, 635/667 nm fluorescence (AID 1114); conditions: higher = more signal;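 further: probe is biotin-labelled aShh protein from a stem cell growth factor screen; measures binding of labelled protein to compounds printed on the slide; score merges feature fluorescence at 667 nm with signal-to-noise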
[18] = small-molecule microarray binders of probe aNog, primary screen, biochemical, biotinylated probe, 635/667 nm fluorescence (AID 1115); conditions: higher = more signal;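 further: probe is biotinylated aNog protein used at 0.15 µg/mL for 1 h at 4 C; z-score combines 667 nm fluorescence of each spot with its signal to noise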
[19] = target: Torsin-1A-interacting protein 1 (Homo sapiens) (UniProt Q5JTV8); experiment: LAP1 binders from COS7 cell lysate, primary screen, small-molecule microarray, 635/667 nm fluorescence (AID 1116); conditions: COS7-hLAP1 lysate binding, 635 nm fluorescence, higher = more signal
Chain of Torsin-1A-interacting protein 1 (Homo sapiens) (Q5JTV8 whole entry, looked up): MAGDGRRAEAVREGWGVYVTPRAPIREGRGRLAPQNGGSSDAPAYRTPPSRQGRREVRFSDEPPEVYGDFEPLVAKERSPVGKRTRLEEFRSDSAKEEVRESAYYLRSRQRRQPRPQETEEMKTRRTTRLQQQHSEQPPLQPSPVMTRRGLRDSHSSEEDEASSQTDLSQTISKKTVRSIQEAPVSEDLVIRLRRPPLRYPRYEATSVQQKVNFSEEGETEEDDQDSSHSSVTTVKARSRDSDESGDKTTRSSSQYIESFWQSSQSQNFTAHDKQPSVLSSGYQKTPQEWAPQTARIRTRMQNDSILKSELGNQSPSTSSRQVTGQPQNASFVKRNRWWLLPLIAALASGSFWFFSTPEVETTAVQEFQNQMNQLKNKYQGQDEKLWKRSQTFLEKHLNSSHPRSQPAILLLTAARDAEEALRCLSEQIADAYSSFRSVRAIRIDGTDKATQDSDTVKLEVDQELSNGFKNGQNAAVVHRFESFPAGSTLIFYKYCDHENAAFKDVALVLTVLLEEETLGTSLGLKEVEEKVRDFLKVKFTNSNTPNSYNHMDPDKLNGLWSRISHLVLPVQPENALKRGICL

[20] = target: Alpha-bungarotoxin (Bungarus multicinctus) (UniProt P60615); experiment: alpha-bungarotoxin binders on microarray, profiling panel, artefact control for SMM control protein annotation, biochemical, small-molecule microarray, Alexa647 label, 635/667 nm fluorescence (AID 1117); conditions: alpha-BTX-A647 binding fluorescence, higher = more signal
Chain of Alpha-bungarotoxin (Bungarus multicinctus) (P60615 whole entry, looked up): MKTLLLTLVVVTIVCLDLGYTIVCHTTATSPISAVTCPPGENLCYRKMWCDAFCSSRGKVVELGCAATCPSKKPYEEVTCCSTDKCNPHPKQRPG

SMILES | composite z-score [1] | composite z-score [2] | composite z-score [3] | z-score [4] | composite z-score [5] | composite z-score [6] | composite z-score [7] | composite z-score [8] | composite z-score [9] | composite z-score [10] | composite z-score [11] | z-score [12] | composite z-score [13] | composite z-score [14] | composite z-score [15] | composite z-score [16] | composite z-score [17] | composite z-score [18] | composite z-score [19] | composite z-score [20]
COC(=O)C1=C(C)N(Cc2ccccc2)[C@]23O[C@](C(=O)OC)(C(=O)N2[C@@H]1c1ccccc1)C(C(=O)OC)=C3C(=O)OC | 1.16 | -0.389 | -0.562 | -2.35 (inactive) | 1.24 | 1.06 | 0.7 | 0.84 | 0.757 | 0.226 | 1.3 | -2.76 | 0.88 | -0.328 | -1.19 | -0.0346 | -0.138 | 0.229 | 0.569 | -0.129
CC(C)CON=C1C[C@@H](O)[C@@H](O)[C@@H]2[C@@H]3C(=O)N(c4ccc(F)cc4F)C(=O)[C@@H]3CC[C@H]12 | 0.256 | -0.212 | -0.509 | -0.972 (inactive) | 0.553 | 0.458 | 0.59 | 0.986 | 0.671 | -0.253 | 1.38 | -0.666 | 0.923 | 0.0597 | -0.809 | -0.0735 | -0.0169 | 0.106 | 0.272 | 0.198
CCN1C(=O)[C@H]2[C@H]3[C@H](O)[C@H](O)CC(=NOCC(C)C)[C@@H]3CC[C@H]2C1=O | 0.85 | -0.0898 | -0.672 | 0.272 (inactive) | 0.546 | 1.24 | 0.767 | 0.912 | 0.797 | -0.599 | 1.33 | -0.0305 | 0.32 | -0.39 | -0.682 | -0.096 | -0.0709 | -0.255 | 0.317 | 0.13
CCc1cc2c(nc1CC)CCN(CCC(C)=NO[C@H](C)c1cn([C@H](CO)Cc3ccccc3)nn1)C2 | 0.536 | -0.144 | -0.0059 | -0.0554 (inactive) | 0.0168 | 0.0291 | 0.1 | 0.11 | 0.274 | 1.3 | 0.21 | -2.38 | 0.437 | -0.315 | -0.439 | -0.0165 | 1.19 | -0.4 | 0.967 | 0.568
